TbREL1 primary = TbREL1 inhibition, primary screen; inhibition, % at 9.66 µM; P86926; TbREL1 RNA ligation, FRET fluorescence; AID 1117264; 89,000 compounds, 0.49% hits;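 active = inhibition above the mean inhibition across all screened compounds plus 3 SD, cut at about 11% in these data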;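 also: 0% = plate median of test wells and 100% = NSC42067 control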
Target sequence (P86926 whole entry, looked up): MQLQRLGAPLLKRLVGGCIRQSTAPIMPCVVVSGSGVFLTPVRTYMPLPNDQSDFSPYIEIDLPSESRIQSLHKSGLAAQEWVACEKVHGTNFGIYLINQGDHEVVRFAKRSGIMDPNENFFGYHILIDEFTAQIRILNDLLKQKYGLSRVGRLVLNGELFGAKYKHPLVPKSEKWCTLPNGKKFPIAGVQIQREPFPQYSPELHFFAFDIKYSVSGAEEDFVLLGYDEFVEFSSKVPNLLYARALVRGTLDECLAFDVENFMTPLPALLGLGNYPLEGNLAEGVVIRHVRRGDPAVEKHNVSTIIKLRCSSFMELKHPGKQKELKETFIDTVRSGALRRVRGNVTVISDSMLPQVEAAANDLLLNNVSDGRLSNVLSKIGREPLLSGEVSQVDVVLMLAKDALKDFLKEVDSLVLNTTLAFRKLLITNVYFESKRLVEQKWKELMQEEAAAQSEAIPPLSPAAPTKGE
TbREL1 conf = TbREL1 inhibition, confirmation. TbREL1 RNA ligation, FRET fluorescence. 390 compounds, 37% hits. inhibition, % at 9.66 µM. AID 1117282. shares compounds with TbREL1 primary;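 active = mean inhibition across replicates above a set limit taken from the earlier primary screen, cut at about 11% in these data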;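 also: 0% = REL1 with substrate and DMSO and 100% = REL1 plus control inhibitor NSC42067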
The depositor's hits bear a star. Many of the other results were omitted from the sample, so hits are more common in it than they were.

SMILES | TbREL1 primary | others
COc1cc(CN(CCN(C)C)Cc2ccccc2)ccc1OCc1ccccc1 | 16* | TbREL1 conf=12*
O=C(COc1ccc2ccccc2c1)Nc1cccc2cccnc12 | 2
Cc1ccccc1CN1CCCCC(NC(=O)c2cccc(F)c2)C1=O (centres undefined) | -2
CC(C)(C)CCN1CCC[C@H](NC(=O)COc2ccc(F)c(Cl)c2)C1 | -1
COC(=O)C1=C(C)N(C)C(=NCc2ccccc2)NC1c1ccccc1C(F)(F)F (centres undefined) | 9
C=CCN(Cc1ccc(OC)cc1OC)C(C#CCCCC)c1ccccc1 (centres undefined) | -3
COc1ccc(CCN(Cc2cccs2)S(=O)(=O)c2ccc(F)cc2)cc1OC | 0
O=C(NC1CCCCN(Cc2ccc(Cl)cc2)C1=O)c1ccc(COc2ccccc2)cc1 (centres undefined) | 12* | TbREL1 conf=-2
CCOc1ccc(-n2c(SC/C=C/c3ccccc3)nnc2-c2ccco2)cc1 | 0
CC(C)Oc1cccc(-c2n[nH]c(=S)n2N=Cc2ccc(OCc3ccccc3)cc2)c1 | -5
Fc1ccc(F)c(Cn2ccc3ccc(-c4ccc5ccn(Cc6cc(F)ccc6F)c5c4)cc32)c1 | 7
COC(=O)C1CCN(C(=O)CN2CCC(C(=O)c3ccc(C)cc3)CC2)CC1 | -3
N[C@H]1CC[C@@H]2SC[C@@H](C(=O)O)N2C1=O | 5
CN(C)CCCNc1ncnc2oc(-c3ccccc3)c(-c3ccccc3)c12 | 12* | TbREL1 conf=6
Cc1cc(C)c2sc(N(CCN(C)C)C(=O)c3c(F)cccc3F)nc2c1 | 2
CCN(Cc1ccccc1)C(=O)CCCN1C(=O)COc2ccc(C)cc21 | -3
COC(=O)C1=C(C)N(Cc2ccccc2)C(=NCc2ccco2)N[C@H]1c1cccc(F)c1 | 5
COC(=O)C1=C(C)N(Cc2ccc(C(F)(F)F)cc2)C(=NCC2CC2)NC1c1ccccc1C(F)(F)F (centres undefined) | 14* | TbREL1 conf=16*
COC(=O)C1=C(C)N(Cc2ccccc2)C(=O)N[C@H]1c1cccs1 | -1
C#CCOCCOCCOCCNc1nc(N2CCN(C(=O)[C@H](CCCCN)n3cc([C@@H](N)C(C)CC)nn3)CC2)nc(N2CCN(C(=O)[C@H](CCCCN)n3cc([C@@H](N)C(C)CC)nn3)CC2)n1 (some centres undefined) | 16* | TbREL1 conf=17*
O=C(Nc1ccc(Cl)cc1)C(Cl)C(=O)c1ccccc1 (centres undefined) | 12* | TbREL1 conf=8
CN(Cc1cccs1)c1ncnc2ccc(-c3ccc4c(c3)OCO4)cc12 | 2
C=CCN1C(=O)[C@H](CC(=O)NCCCCc2ccccc2)[C@@]2(C(=O)OCC)CCCC=C12 | -4
CCCCNC(=O)C[C@H]1C[C@@]2(C(=O)OC)C(=C[C@H](C3CCCC3)O[C@@H]2C)N(Cc2ccc(Cl)cc2Cl)C1=O | 3
O=C(N1CCC(C(O)(c2ccccc2)c2ccccc2)CC1)n1ncc(C(O)(c2ccccc2)c2ccccc2)n1 | -3
SMILES | TbREL1 primary | others
O=C1C(=O)c2cccnc2-c2ncccc21 | 43* | TbREL1 conf=68*
O=C(NNS(=O)(=O)c1ccc(F)cc1F)C1Cc2c(ccc3ccccc23)O1 (centres undefined) | 3
O=C(NC1CCc2ccccc21)c1cc(-c2ccc(Cl)cc2)nc2ccccc12 (centres undefined) | -1
NC(=O)c1c(N)[nH]c(C(=O)c2ccccc2)c1-c1ccccn1 | 0
O=C(O)c1cccc(NS(=O)(=O)c2cccc3cccnc23)c1 | 0
O=C(c1ccccc1)c1ccc(N2CCOCC2)cc1 | 1
O=C(O)c1cc(C(=O)O)c(-c2ccccc2)c(C(=O)O)c1 | 0
O=C1c2ccccc2C(c2nnnn2Cc2ccccc2)N1CCc1c[nH]c2ccccc12 (centres undefined) | -6
CCSc1nnc(NC(=O)CSC2=NN3CCCC(=O)N=C3S2)s1 | 15* | TbREL1 conf=1
CCCCNCCCOc1cc(Cl)ccc1Cl | -1
CC(=O)c1cc(-c2ccccc2)n(CC(=O)NCc2ccc(F)cc2)c1C | 0
O=C(NC(C(=O)O)c1ccccc1)c1ccccc1 (centres undefined) | 1
Cc1ccc(CN2CCCCC(NC(=O)c3cccc(C(F)(F)F)c3)C2=O)cc1 (centres undefined) | -3
COc1cccc(NC(=O)CSCC(=O)Nc2ccccc2)c1 | -1
O=C(Nc1nc2c(s1)CCCC2)c1ccc(S(=O)(=O)N2CCCc3ccccc32)cc1 | 6
CC(C)NC(=O)C1(C)CCCCN1Cc1ccc(OCc2ccccc2)cc1 (centres undefined) | -4
COCCNC(=O)c1c(N)[nH]c(C(=O)c2ccc(Br)cc2)c1-c1c(OC)ccc2ccccc12 | -1
O=C(CCNC(=O)c1ccc(Cl)cc1)Nc1ncccc1O | 19* | TbREL1 conf=1
CCOc1ccc2nc(NC(=O)c3cnccn3)sc2c1 | 2
CCCCCCCC(=O)N[C@H]1CC[C@@]23CCCN2C(=O)CCC[C@H]3[C@H]1CCC | 1
Cc1ccc2c(n1)sc1c(-c3ccc(Br)cc3)c(C#N)c(N)nc12 | -1
O=C1C(=O)N(Cc2ccc(-c3ccccc3)cc2)c2ccc(OC(F)(F)F)cc21 | 3
O=C1CCC[C@H]2CC3(CC[C@]24CCCN14)OCCO3 | -4
CCS(=O)(=O)n1nc(-c2ccc(Cl)cc2)nc1N | 0
COC(=O)[C@]12C[C@H](CC(=O)N3CCN(C(=O)C4CC4)CC3)C(=O)N(Cc3ccco3)C1=C[C@H](C1CCCC1)O[C@@H]2C | -2
SMILES | TbREL1 primary | others
CCN=C1NC(c2ccccc2C(F)(F)F)C(C(=O)OC)=C(C)N1Cc1ccc(C(F)(F)F)cc1 (centres undefined) | 12* | TbREL1 conf=17*
COC(=O)C[C@H]1CC[C@@H]2[C@H](COc3ccc(NC(=O)NCc4ccccc4)cc3C(=O)N2C)O1 | 2
CC(=O)c1ccc(-c2cc(C(C)=O)c3n(c2=O)CCC3)cc1 | -2
CC/C=C\[C@H](O)[C@H](O)C1=C(C)C(=O)[C@]2(O1)C(=O)N[C@@](OC)(C(=O)c1ccccc1)[C@@H]2O | -1
CCOC(=O)[C@@]12CCC3=C1N(CCC3)C(=O)[C@H](CC(=O)NCc1ccc(OC)c(OC)c1)C2 | 4
COC(=O)[C@]12C[C@H](CC(=O)NCc3ccccc3)C(=O)N(Cc3ccc(Cl)cc3Cl)C1=C[C@H](C1CCCC1)O[C@@H]2C | -2
Cc1cc(C)n2c(SCCN3C(=O)c4ccccc4C3=O)nnc2n1 | 0
O=C1C[C@H](c2ccc3ccccc3c2)N=C2N1/C(=C\c1ccccc1)[C@@H](c1ccccc1C(F)(F)F)N2Cc1ccc2c(c1)OCO2 | -2
CN(CCC#N)C(=O)COC(=O)c1ccc2[nH]c3c(c2c1)CCCC3 | 1
NS(=O)(=O)c1ccc(NC(=O)c2cccc(N3C(=O)c4ccccc4C3=O)c2)cc1 | 12* | TbREL1 conf=23*
Nc1nnc(SCCN2C(=O)c3ccccc3C2=O)s1 | 11* | TbREL1 conf=3
CC1=C(C(=O)N(C)C)CC(CC(=O)NCCCN(C)C)C(=O)N1Cc1ccc(F)cc1 (centres undefined) | 4
Cc1ccc(NC(=O)c2cccc(NC(=O)/C=C/c3ccco3)c2)cc1C | -2

Screening results: PubChem BioAssay, The Scripps Research Institute Molecular Screening Center
